# Assay outcomes deposited in PubChem BioAssay by National Center for Advancing Translational Sciences (NCATS).
# Cruzain inh Det: qHTS Assay for Promiscuous and Specific Inhibitors of Cruzain (with detergent); Cruzipain (Trypanosoma cruzi), P25779; purified cruzain, Z-FR-AMC fluorescence, 0.01% Triton; Potency, µM, actives largely listed as inhibitors; 200,000 compounds, 0.43% hits; note: nearly all actives have a fitted effect of over 40% in size
# Target sequence (P25779 123-467 limits assumed): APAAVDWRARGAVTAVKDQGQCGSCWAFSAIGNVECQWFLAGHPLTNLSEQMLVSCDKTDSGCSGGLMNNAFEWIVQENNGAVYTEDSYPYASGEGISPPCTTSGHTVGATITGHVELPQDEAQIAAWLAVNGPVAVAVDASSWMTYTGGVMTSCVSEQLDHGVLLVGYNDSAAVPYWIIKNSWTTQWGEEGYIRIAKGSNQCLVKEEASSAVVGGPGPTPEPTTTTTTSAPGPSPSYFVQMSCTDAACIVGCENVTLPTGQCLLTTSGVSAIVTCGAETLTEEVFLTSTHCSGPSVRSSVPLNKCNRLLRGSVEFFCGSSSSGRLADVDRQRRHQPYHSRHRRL
#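 Purified cruzain (1.5 nM final) was preincubated with compounds for 15 min at room temperature in 100 mM sodium acetate pH 5.5, 5 mM DTT, 0.01% Triton X-100. Reaction started with 2 uM Z-FR-AMC; AMC fluorescence change over 60 s gave activity.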
# Cruzain inh noDet: qHTS Assay for Promiscuous and Specific Inhibitors of Cruzain (without detergent); Cruzipain (Trypanosoma cruzi), P25779; purified cruzain, Z-FR-AMC fluorescence, no detergent; Potency, µM, actives largely listed as inhibitors; 200,000 compounds, 2.3% hits; note: nearly all actives have a fitted effect of over 40% in size
#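 Purified cruzain at 1.5 nM, pre-incubated 15 min with compound at room temperature in 100 mM sodium acetate pH 5.5, 5 mM DTT, 0.00005% Triton X-100. Reaction started with 2 uM Z-FR-AMC; AMC fluorescence increase over 60 s gives rate.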
# Papain inh: qHTS Assay for Inhibitors of Papain: Counterscreen for Cruzain Assay; purified papain, Z-FR-AMC fluorescence cleavage; 410 compounds, 41% hits; shares compounds with Cruzain inh Det; Potency, µM, most hits filed as inhibitors; AID 2161, 2009; note: nearly all actives have a fitted effect of over 35% in size
# Target sequence (P00784 whole entry, looked up): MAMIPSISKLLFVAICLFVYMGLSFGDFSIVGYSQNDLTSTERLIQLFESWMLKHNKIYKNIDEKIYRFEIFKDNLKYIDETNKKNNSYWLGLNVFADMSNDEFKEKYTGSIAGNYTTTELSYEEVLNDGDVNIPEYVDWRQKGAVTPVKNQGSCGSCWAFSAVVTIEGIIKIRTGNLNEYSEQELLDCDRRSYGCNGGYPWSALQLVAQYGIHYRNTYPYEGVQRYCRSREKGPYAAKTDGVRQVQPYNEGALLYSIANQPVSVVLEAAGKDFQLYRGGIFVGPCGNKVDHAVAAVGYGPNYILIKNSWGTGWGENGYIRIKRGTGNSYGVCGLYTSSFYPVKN
# A number is an active result; 0 = inactive; ? = inconclusive; - = not tested or not shown. An excerpt weighted towards active compounds, which were near 2.6% of everything screened. Calls come from the whole dose curve; as a rule, active = well fitted curve in the direction sought with a large enough effect; inconclusive = small, poorly fitted or top-dose-only effect, or another doubt; inactive = no such curve, though single readings can be large; an effect the other way counts as inactive or inconclusive.
SMILES,Cruzain inh Det,Cruzain inh noDet,Papain inh
CC[C@@H]1CC(=O)N(SC[C@H](N)C(=O)O)C1=O,0,0,-
CCOc1c(Cl)cc(Cl)cc1CNCCSc1nnnn1C,0,0,-
CC1(C)Cc2c(C#N)c(N3CCN(C(=O)c4ccccc4)CC3)nc(-c3ccco3)c2CS1,28µM,25µM,7.9µM
CCC[C@@H]1C[C@@]1(CCC)C(NC(=O)c1ccccc1)c1cccc(Cl)c1 (stereo partly drawn),0,0,-
CC(C)OCCCNC(=O)Cn1c(-c2cccs2)cc2cc(F)ccc21,0,0,-
CCCCCCc1cc2cc(-c3nnc(-c4ccc(C)cc4)o3)c(=O)oc2cc1O,0,0,-
COc1ccc(Br)c(C(=O)Nc2cc3c(cc2N2CCOCC2)n(C)c(=O)n3C)c1,0,0,-
COc1ccc(OC)c(NC(=O)c2cccc(S(=O)(=O)N(Cc3ccccc3)c3ccccc3OC)c2)c1,0,?,-
COc1ccccc1N1CCN(c2nc3c(S(=O)(=O)c4ccccc4)nnn3c3ccc(Cl)cc23)CC1,0,?,-
CCOC(=O)c1sc2ncn(CC(=O)Nc3ccc(OC)c(Cl)c3)c(=O)c2c1C,0,0,-
C=CCn1c(=NC(=O)c2ccc(S(=O)(=O)N3CCc4ccccc4C3)cc2)sc2cc(S(N)(=O)=O)ccc21,0,0,-
CCc1ccc(S(=O)(=O)c2cn(C)c3cc(F)c(F)cc3c2=O)cc1,0,0,-
CC[C@@]1(O)CC2CN(CCc3c([nH]c4ccccc34)[C@](C(=O)OC)(c3cc4c(cc3OC)N(C)C3[C@@](O)(C(=O)OC)C(OC(C)=O)[C@]5(CC)C=CCN6CC[C@@]43C65)C2)C1 (stereo partly drawn),0,0,-
O=C(CNC(=O)C1CCCCC1)OCc1ccccc1,-,-,0
O=C(NCCc1nc2ccccc2n1CCOc1ccccc1)C1CCCCC1,-,-,0
CCOC(=O)CSc1ncnc2c1sc1nc(N3CCOCC3)c3c(c12)CCCC3,0,0,-
Cc1ccc(OCCCn2c(CCCNC(=O)C3CCCCC3)nc3ccccc32)cc1,-,-,0
CCc1ccc(OCCCCn2c(CCNC(=O)C3CCCCC3)nc3ccccc32)cc1,-,-,22µM
O=C(CSc1nc2ccccc2[nH]1)Nc1ccccc1F,0,0,-
Cc1cc(=O)c2c(O)c3c(O)cc(=O)c4c3c3c(cc(O)c1c23)C(C)(C)C=4O,0,0,-
COc1ccccc1NC(=O)c1cnc(Nc2ccccc2OC)c2ccccc12,0,?,-
CCC1CN(C(=O)Nc2cccc(OC)c2)c2ccccc2O1 (stereo not drawn),0,0,-
Cc1ccc(C)c(Cn2c(=O)n(C(C)C)c(=O)c3oc4ccccc4c32)c1,0,0,-
N#Cc1nc(Nc2cc(Cl)cc(Cl)c2)nc(NC2CCCC2)n1,-,-,1.4µM
CC(C)(C)OC(=O)N[C@@H](Cc1ccccc1)c1nnc(SCC(=O)O)o1,25µM,0,0
SMILES,Cruzain inh Det,Cruzain inh noDet,Papain inh
N#Cc1nc(Nc2cccc(F)c2)nc(NC2CCCC2)n1,-,-,0.32µM
COc1cc(OC)c(NC(=O)c2c(C)oc3nc(C)nc(N4CCOCC4)c23)cc1Cl,0,0,-
CSCCC(NC(=O)c1cccc([N+](=O)[O-])c1)c1nc2ccccc2[nH]1 (stereo not drawn),0,?,-
COc1ccc(-c2cc(C#N)nc(N3CCN(C)CC3)n2)cc1,25µM,16µM,0
CCOc1cc(CNS(=O)(=O)c2ccc3c(c2)C(C)(C)C(=O)N3)cc(OCC)c1OCC,0,0,-
N#Cc1nc(Nc2cc(F)cc(F)c2)nc(NC2CCCC2)n1,-,-,0.32µM
O=C(NCCc1nc2ccccc2n1CCOc1ccc(Cl)cc1)C1CCCCC1,1.3µM,0,8.9µM
O=C(NCc1ccccc1)c1ccc2c(c1)sc1nc(-c3ccc(F)cc3)cn12,0,0,-
Cc1cccn2c(=O)c(/C=C(\C#N)c3nc4ccccc4n3C)c(Oc3ccc(Cl)cc3)nc12,0,0,-
N#CC(C#N)=NNc1cccc(Cl)c1,11µM,13µM,28µM
COc1cc(/C=N/NC(=O)C(=O)/C=C2\NC3(CCCC3)Cc3ccccc32)ccc1O,0,0,-
O=C(CNC(=O)C1CCCCC1)Nc1ccccc1,0,0,-
COc1ncc2nc(C)c(=O)n(CCc3ccccc3)c2n1,0,0,-
COc1cc(OC)c(-c2nn3c(-c4cc(C)[nH]n4)nnc3s2)cc1OC,-,-,0
Cc1cccc(-c2nc(SCC(=O)Nc3ccc4c(c3)OCO4)c(-c3ccccc3)[nH]2)c1,0,?,-
CCOC(=O)c1c(NC(=O)C2C3C=CC(CC3)C2C(=O)O)sc(C)c1C (stereo not drawn),0,0,-
c1csc(Cc2nn3c(-c4n[nH]c5c4CCC5)nnc3s2)c1,0,?,-
Cc1ccc(CNC(=O)Cn2ccn(-c3ccc(F)c(F)c3)c(=O)c2=O)cc1,0,0,-
O=c1c(-c2ccc(Cl)cc2)nc2cnc(N3CCNCC3)nc2n1Cc1cccs1,0,0,-
CCOc1ccc(CNC(=O)c2ccc3c(c2)nc2n3CCCCC2)cc1,0,0,-
CS(=O)(=O)N1CCC2(CCCN(Cc3ccccc3)C2)CC1,0,0,-
COc1ccc(-c2noc(-c3ccc(N4CCN(c5ccccc5OC)CC4)c([N+](=O)[O-])c3)n2)cc1,0,0,-
CC(C)NC(=O)c1cc2cc([N+](=O)[O-])ccc2s1,0,0,-
Cc1ccc(C)c(OCCn2c(CCNC(=O)C3CCCCC3)nc3ccccc32)c1,1.3µM,0,0
O=c1c(-c2ccc(F)c(F)c2)nc2cncnc2n1Cc1ccccc1Cl,0,0,-
SMILES,Cruzain inh Det,Cruzain inh noDet,Papain inh
O=C(CNC(=O)c1cccs1)OCC(=O)c1ccccc1,0,0,-
CCOc1ccc(OCC)c(Nc2ccc3cc(S(=O)(=O)N4CCCC4)ccc3n2)c1,0,0,-
CC1(C)Cc2c(C#N)c(N3CCCC3)nc(-c3ccco3)c2CO1,0,?,-
CCCOc1cccc(C(=O)Nc2ccc(-c3nc4ccccc4o3)cc2)c1,0,0,-
COc1ccc(N2CC(NC(=O)c3ccc(S(=O)(=O)N4CCCCC4)cc3)CC2=O)cc1 (stereo not drawn),0,0,-
COCCn1c(=N)c(C(=O)NCc2ccco2)cc2c(=O)n3ccccc3nc21,0,?,-
COc1cc(/C=C(/C#N)c2nc3ccccc3[nH]2)ccc1Oc1ncccc1[N+](=O)[O-],0,?,-
COc1ccc(-c2cc(C(F)(F)F)nc(S(=O)(=O)CCCC(=O)Nc3ccccc3C(F)(F)F)n2)cc1OC,0,?,-
CCn1c(=O)n(CC)c2cc(N3CCCCC3)c(NC(=O)Nc3ccccc3C(F)(F)F)cc21,0,?,-
CCOC(=O)c1c(NC(=O)C2=C(C)NC(=S)NC2c2ccc(F)cc2F)sc(C)c1C (stereo not drawn),0,?,-
COc1ccc(CC(=O)NC2CC(=O)N(c3cccc(F)c3)C2)cc1OC (stereo not drawn),0,0,-
O=C(CCN1C(=O)/C(=C/C=C/c2ccccc2)SC1=S)Nc1nccs1,0,3.2µM,0
Nc1nc(-c2ccc(Cl)cc2Cl)cn1N,0,0,-
N#Cc1c(N2CCOCC2)nc(-c2ccco2)c2c1CCCC2,13µM,10µM,5.6µM
Cc1ccc(C)n1N1C(=O)/C(=C\c2ccc(Cl)cc2)SC1=S,0,?,-
CCOC(=O)CCc1c(C)c2ccc(OCc3nn[nH]n3)cc2oc1=O,0,0,-
CC(C)(C)NC(=O)COC(=O)CNC(=O)C1CCCCC1,-,-,0
Cc1cn(C)c(CC(=O)Nc2cccc(C#N)c2)c1C(=O)O,0,0,-
NC(=O)c1ccccc1NC(=O)CN1c2ccccc2S(=O)(=O)c2ccccc21,0,0,-
Cc1ccc(-n2c(SCC(=O)N/N=C/c3c(C)nn(-c4ccccc4)c3C)nc3ccccc3c2=O)cc1,0,0,-
COc1cc(OC)c(-c2nn3c(-c4n[nH]c5c4CCC5)nnc3s2)cc1OC,-,-,0
CCCCNC(=O)Cn1c(SCc2cccc(C)c2)nc2ccncc21,-,-,0
